Results published in PubChem BioAssay (Tox21).
Unmarked numbers belong to inactive results. A call without a number means that no potency is given here. Activity calls are given as the source filed them. Calls come from the whole dose curve; as a rule, active = well fitted curve in the direction sought with a large enough effect in the repeat runs; inconclusive = weak or mixed curves; inactive = flat fitted curve, though single readings scatter.

Assay: qHTS assay to test for compound auto fluorescence at 460 nm (blue) in HEK293 cells (AID 720678)
Conditions: blue autofluorescence 405/460 nm; series mostly up to 91.3 µM
Source text: National Center for Advancing Translational Sciences [NCATS]
NIH Chemical Genomics Center [NCGC]
U.S. Environmental Protection Agency [EPA]
National Institutes of Environmental Health Sciences [NIEHS]
National Toxicology Program [NTP]
U.S. Food and Drug Administration [FDA]
Compound auto fluorescence often interferes with screening of the compound library against various biological targets and signaling pathways. Some of these compounds may have fluorophoric properties. Such properties may interfere with the assay outputs resulting in false positives and/or negatives. To decrease such complications and ensure the compound activities are relevant in terms of biological response, the Tox21 10K compound library was screened for auto fluorescence.
From the fluorophores used as reporter signals in our screening assays, the auto fluorescence equivalencies of compounds against three fluorophores have been evaluated: Triamterene, Fluorescein and Rose Bengal sodium for blue, green and red fluorescence, respectively. The fluorescence intensities were measured using Excitation/Emission wavelengths at 405/460nm, 485/535nm and 540/590nm for blue, green and red labels, respectively. This assay includes the blue fluorescence data.
Tox21 Assay Protocol Summary:
2,000 HEK293 cells in 5 uL of culture medium containing 10% dialyzed FBS per well were dispensed into black wall/clear bottom 1536-well plates using a Multidrop Combi Dispenser (Thermo Scientific). The assay plates were incubated for 4-5 hr at 37C to allow cell attachment to the well bottom, followed by the transfer of 23 nL compound or DMSO vehicle by a pintool work station (Kalypsys, San Diego, CA). After the assay plates were incubated overnight at 37C and 5% CO2, fluorescence intensities in the assay plates were measured by an Envision (PerkinElmer, Shelton, CT) plate reader using three labels for measuring blue, green and red fluorescence at […] 460, 535 and 590nm respectively.
Potency is the fitted concentration of half-maximal effect; tags give direction and shape of the fitted curve or compound fluorescence and quenching.

SMILES	Potency	fluorescence, % of triamterene
O=C(/C=C/c1ccc(O)c(O)c1)O[C@@H](C(=O)O)[C@@H](OC(=O)/C=C/c1ccc(O)c(O)c1)C(=O)O	inactive	–
O=[N+]([O-])c1cccc(C(F)(F)F)c1	inactive	–
COc1cc(S(=O)(=O)O)c(C)cc1N=Nc1c(O)ccc2cc(S(=O)(=O)O)ccc12	inactive	–
CC1=Nc2ccccc2C1(C)C	inactive	–
CC(=O)CC(=O)Nc1ccc(S(=O)(=O)O)cc1	inactive	–
O=C1NC(=O)[C@@H]2CC=CC[C@H]12	inactive	–
CN1CCCCC1CCN1c2ccccc2Sc2ccc(S(C)=O)cc21 (stereo not given)	inactive	–
C=C(CC)C(=O)c1ccc(OCC(=O)O)c(Cl)c1Cl	inactive	–
Cc1c(C)c([N+](=O)[O-])c(C(C)(C)C)c([N+](=O)[O-])c1C	inactive	–
CCOC(=O)c1ccc(C2CCC(NC[C@H](O)COc3ccc(O)c(NS(C)(=O)=O)c3)CC2)cc1 (stereo not given in full)	inactive	–
O=C(O)c1cccc(C(F)(F)F)c1	inactive	–
O=S(=O)(O)c1ccc(Nc2nc(Nc3ccc(/C=C/c4ccc(Nc5nc(Nc6ccc(S(=O)(=O)O)cc6)nc(N(CCO)CCO)n5)cc4S(=O)(=O)O)c(S(=O)(=O)O)c3)nc(N(CCO)CCO)n2)cc1	31.6 µM [fluorescent] (active)	–
ClCCl	inactive	–
CC(C)(C)C1CCC(=O)CC1	inactive	–
CCc1ccc(Br)cc1	inactive	–
Cc1c(C)c2c(c(C)c1O)CC[C@@](C)(CCC[C@H](C)CCC[C@H](C)CCCC(C)C)O2	inactive	–
Nc1nc(-c2ccccc2)cs1	inactive	–
CC(=O)c1ccc(C(C)=O)cc1	inactive	–
CC[N+](CC)(CC)CCOc1ccc(/C=C/c2ccccc2)cc1	inactive	–
Nc1ccc(NCCO)c([N+](=O)[O-])c1	inactive	–

SMILES	Potency	fluorescence, % of triamterene
CCN1C(=O)c2ccccc2C1Nc1ccc(OCCN2CCCCC2)cc1 (stereo not given)	inactive	–
C#C[C@]1(O)CC[C@H]2[C@@H]3[C@H](C)CC4=C(CCC(=O)C4)[C@H]3CC[C@@]21C	inactive	–
CC(C)OC(=O)C(O)(CC(=O)O)CC(=O)O	inactive	–
C=CC(=O)Nc1cc2c(Nc3ccc(F)c(Cl)c3)ncnc2cc1OCCCN1CCOCC1	inactive	–
OC1CCCc2ccccc21 (stereo not given)	inactive	–
C#CC1(O)CC[C@H]2[C@@H]3CCC4=CCCC[C@@H]4[C@H]3CC[C@@]21C (stereo not given in full)	inactive	–
Clc1ccnc(Cl)n1	inactive	–
Cc1ccc(C)cc1	inactive	–
Cc1cc(-c2ccc(N=Nc3cc(S(=O)(=O)O)c4ccccc4c3N)c(C)c2)ccc1N=Nc1cc(S(=O)(=O)O)c2ccccc2c1N	inactive	–
O=C1CCc2cc(OCCCCc3nnnn3C3CCCCC3)ccc2N1	inactive	–
[Cl][Pt-2]([Cl])([Cl])[Cl]	inactive	–
O=C(O)c1cc(-c2ccc(F)cc2F)ccc1O	–	-0.0352% [at 18.6 µM]
c1ccsc1	inactive	–
c1ccc(SSc2ccccc2)cc1	inactive	–
CCc1oc2ccccc2c1C(=O)c1cc(I)c(O)c(I)c1	inactive	–
CNC(=O)c1ccccc1Sc1ccc2c(/C=C/c3ccccn3)n[nH]c2c1	inactive	–
O=C(O)c1cc(=O)c2ccccc2o1	inactive	–
CCCC(=O)OCCc1ccccc1	inactive	–
CCC(C)[O-].CCC(C)[O-].CCOC(=O)/C=C(/C)[O-].[Al+3]	inactive	–
CCCCCC(C)OC(=O)COc1ccc(Cl)c2cccnc12 (stereo not given)	inactive	–
